According to PubChem BioAssay AID463173 (ICCB-Longwood Screening Facility, Harvard Medical School, 2010):
In all, about 52,000 compounds went through this assay and about 4,300 (8.3%) were called active. This excerpt belongs to a sample that is enriched for actives. Unmarked numbers belong to inactive results. No stated cut-off is given here; in the data, active means survival mostly below about 52% (no sharp cut-off); inactive means mostly above about 56%.

tested on: DeltatarO mutant; assay: growth inhibition of S. aureus wild type versus tarO mutant, primary screen, teichoic acid synthesis inhibitors, RN4220, OD600 (AID 463173); conditions: OD600, 18 h, active compounds read low, screened at 18.75 µg/mL (by protocol)

Compound | survival
O=C(O)c1c(-c2ccccc2)oc2ccc(OCc3ccc(Cl)c(Cl)c3)cc12 | -1% (active)
COc1ccc(CCNc2nc(-c3ccc(OC)c(OC)c3)cc(C(F)(F)F)n2)cc1OC | 4% (active)
O=C(CN1C(=O)COc2ccc(S(=O)(=O)N3CCOCC3)cc21)Nc1ccc(F)c(Cl)c1 | 106%
CC1CCc2nc3ncn(Cc4cccc(F)c4)c(=O)c3cc2C1 (centres undefined) | 102%
Cc1ccc(OC(=O)c2cc(-c3ccc(Cl)cc3)on2)c(C)c1 | 92%
COc1cccc(-n2c(C)nc3c(cnn3-c3ccc(C)c(C)c3)c2=O)c1 | 50% (active)
CCC1CCCCN1CCCNC(=O)c1ccc2c(c1)sc1nc(-c3ccc(F)cc3)cn12 (centres undefined) | 14% (active)
Cc1ccccc1Nc1c(-c2ccc(O)cc2)nc2c(C)cccn12 | 72%
Cc1ccc(S(=O)(=O)N(CC(=O)NCCSc2ccc(Cl)cc2)c2ccccc2C)cc1 | 58%
Cc1ccc(C)c(Nc2nc(-c3ccccc3)c3cc(Br)ccc3n2)c1 | 43% (active)
CCN(CCCNC(=O)c1c(C)oc2ncn(CC(C)C)c(=O)c12)Cc1ccccc1 | 83%
CC(=O)c1cccc(NS(=O)(=O)c2cccc(S(=O)(=O)c3ccc(Br)cc3)c2)c1 | 55%
Cc1cc(C)cc(NC(=O)Cc2noc3ccccc23)c1 | 54% (active)
COc1cc2nc(NCC(C)c3ccccc3)n3nc(-c4ccccc4)nc3c2cc1OC (centres undefined) | 61%
O=C(C1CCN(c2nc3ccccc3[nH]2)CC1)N1CCN(c2cccc(Cl)c2)CC1 | 8% (active)
COc1ccc(Nc2cc(C)nc(-n3nc(C)cc3C)n2)cc1Cl | 81%
Cc1nc(C)c(CCNS(=O)(=O)c2ccc(C)c(C)c2)s1 | 97%

Compound | survival
CC(C)=CCC(C)(C)C1OCCN1C(=O)Nc1ccccc1 (centres undefined) | 95%
COc1ccc(-c2cc(C(=O)Oc3ccc(C)c(C)c3)c3ccccc3n2)cc1 | 40% (active)
COc1cc(OC)c(NC(=O)Nc2sc3nc4n(c(=O)c3c2C)CCC(C)CC4)cc1Cl (centres undefined) | 85%
COc1cc(OC)c(N(C)C(=O)c2sc3nc4n(c(=O)c3c2C)CCCC4)cc1Cl | 53%
CC(C)CNC(=O)N1[C@H](c2cccs2)[C@@H](C)C(=O)[C@@H](C)[C@@H]1c1cccs1 | 54%
Cc1cc(C)c2oc(C(=O)Nc3nc4ccc(Cl)cc4s3)cc(=O)c2c1 | 61%
Cc1ccc(NC(=O)C2CCCN(S(=O)(=O)c3ccc(F)cc3)C2)cc1 (centres undefined) | 65%
O=C(O)C1CSC2c3ccccc3C(=O)N12 (centres undefined) | 103%
Cc1ccc(NC(=O)c2cccc(NC(=O)N3CCSc4ncccc43)c2)cc1Cl | 88%
Cc1cccc(C(=O)Nc2c3c(nn2-c2ccc(Cl)cc2)CS(=O)(=O)C3)c1 | 74%
CCOc1ccc(NC(=O)c2ccc3c(c2)CCN3S(=O)(=O)CC)cc1 | 48%
COc1ccc(C(=O)NCC(c2ccco2)S(=O)(=O)c2ccc(F)cc2)cc1 (centres undefined) | 68%
Cc1cc(C)n(C(C)CC(=O)Nc2cccc(C#N)c2)n1 (centres undefined) | 78%
CCOc1ccc(C(=O)Oc2c(Sc3ccccc3)c(C)nn2C(C)(C)C)cc1OCC | 57%
CCOC(=O)c1cccc(NC(=O)[C@@H](c2ccccc2)N2Cc3ccccc3C2=O)c1 | 58%
Cc1ccc(CNc2nc3c(c(=O)n(C)c(=O)n3C)n2Cc2ccc(Cl)cc2)cc1 | 54%
COc1cccc(-c2cc(C(=O)Nc3ccn(Cc4ccc(C)cc4)n3)no2)c1 | 33% (active)
